Test results: PubChem BioAssay AID868 (SRMLSC, 2007)
The campaign covered roughly 190,000 compounds. About 3,500 (1.8%) were called active.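 Rule for the calls: active = inhibition above a set limit, 3 SD over mean compound inhibition (cut at about 8.4% in these data); inactive = the rest.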 For the sample, actives were picked, then their nearest neighbours and some compounds at random.

Experiment: inhibitors of the yeast RAM network, primary screen, dse1pr::URA3 reporter, 5-FOA selection (AID 868);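 note: 0% = DMSO-only wells with no growth and 100% = 10 µM 1-NA-PP1 full growth; inhibition rescues growth on 5-FOA so higher OD means more RAM inhibition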
Conditions: S. cerevisiae dse1pr::URA3 reporter, 5-FOA growth OD615, 2 d; at 50 µM; active compounds read high; analog-sensitive cbk1-as2 kinase mutant strain

inhibition, inactive:
CN(CCc1cnn(C)c1)Cc1cn(C)nc1-c1ccccc1F 0.12%
Cc1cccc(Oc2c([N+](=O)[O-])c(=O)n(C)c3ccccc23)c1 2.19%
Cc1ccc(NC(=O)c2cccnc2C(=O)Nc2ccc(C)cc2)cc1 2.98%
COc1cc(C)c(S(=O)(=O)N2CCOCC2)c(C)c1C 0.98%
O=C(NCCCNc1ccc([N+](=O)[O-])cc1Cl)c1ccccc1F 1.43%
CN(C)c1ccc(C(=S)N2CCN(C(=S)Nc3ccc(Cl)cc3)CC2)cc1 4%
COc1ccc(NS(=O)(=O)c2ccc(NC(C)=O)cc2)cc1OC 1.03%
O=C(COC(=O)CC1CC2CCC1C2)NC(=O)NC1CCCC1 (stereo unspecified) 0.76%
CN1/C(=C\C(=O)c2cccnc2Cl)C(C)(C)c2ccccc21 0.13%
O=C(CSc1ccc(-c2ccccc2)nn1)NCC1CCCO1 (stereo unspecified) 2.21%
CN(C)S(=O)(=O)c1ccc(NC(=O)N2CCOCC2)cc1 0.13%
CCN1CCN(C(=O)c2ccc(CN(c3ccc(C)c(C)c3)S(C)(=O)=O)cc2)CC1 0.38%
Cc1cccc(NS(=O)(=O)c2ccc(C)c(C(N)=O)c2)c1 0.63%
COc1ccc(C2C(C(C)=O)=C(O)C(=O)N2CCc2c[nH]c3ccccc23)cc1 (stereo unspecified) 3.37%
CC1CCCN(CC(O)COCc2ccccc2)C1 (stereo unspecified) 3.48%
COc1ccc(C(=O)Nc2ccc(S(=O)(=O)Nc3onc(C)c3C)cc2)cc1OC 2.49%
COc1cc(OC)cc(-c2nc3nc(C)c(CCC(=O)NCc4ccco4)c(C)n3n2)c1 5.8%
CC(=O)NC1C(OCc2ccccc2)OC(COC(C)=O)C(OC(C)=O)C1OC(C)=O (stereo unspecified) 1.66%
COc1cc(C(=O)NNC(=O)c2ccc(S(=O)(=O)N3CCCCC3)cc2)cc(OC)c1OC 3.63%
O=C(c1nnc(-c2ccc(Cl)cc2)o1)C1CCCC1 2.68%
COCCCNc1nc2c(-c3cccc(C(F)(F)F)c3)nnn2c2ccccc12 4.26%
O=C(CSc1nc(-c2ccco2)cc(C(F)(F)F)n1)NCc1cccs1 5.13%
Cc1ccc(S(=O)(=O)N2CCOCC2)cc1C(=O)OC1CCCCC1=O (stereo unspecified) 0.38%
N#Cc1c(C(F)(F)F)cc(-c2ccccc2)nc1SCC(=O)N1CCOCC1 0.78%
Cc1ccc(Cl)cc1NC(=O)COC(=O)CC(C)(C)C -1.53%
CN(C)c1ccnc(Nc2ccc(F)cc2)c1C#N 0.51%
Cc1c(CN2CCCCC2)c(O)n(CCO)c(=O)c1C#N 1.68%
CCOc1ccc(-n2c(O)c(/C=N/Nc3nc(C)cc(C)n3)c3ccccc3c2=O)cc1 3.13%
Cc1ccc(NC(=O)CN(C)CC(=O)Nc2cccc(F)c2)cc1[N+](=O)[O-] 1.7%
CSc1nc2c(c(=O)[nH]1)C(c1cccc(Cl)c1Cl)CC(=O)N2 (stereo unspecified) 5.93%
CC(C)C(=O)Nc1oc(-c2ccccc2)cc1C#N 1.62%
C/C(CC(=O)N1CCN(C=O)CC1)=N\NC(=O)c1ccc(Br)cc1 2.35%
COc1ccc(C)cc1NC(=O)Nc1ccccc1SC 3.85%
CN1C(=O)/C(=C/C=C2\SCCN2C)OC1=S 2.52%
c1ccc(CSc2nnc(-c3ccco3)c(-c3ccco3)n2)cc1 0.53%
Cc1ccc(C(=O)NCCNC(=O)c2ccccc2)cc1 0.24%
COc1ccc(NC(=O)Cn2c(=O)n(Cc3ccco3)c(=O)c3ccccc32)cc1 2.68%
COc1cc(-c2nc(-c3ccncc3)no2)cc(OC)c1OC 1.83%
COC(=O)C1=C(C)N(C)C(=S)NC1c1cc(OC)ccc1OC (stereo unspecified) 0.25%
Nc1nc(-c2sc3nc4c(cc3c2N)CCCC4)nc(N2CCOCC2)n1 5.88%
C=CS(=O)c1sc(Cl)c(N2CCOCC2)c1[N+](=O)[O-] (stereo unspecified) -1.6%
Cn1c(=O)c2cc(S(=O)(=O)NCCC(=O)Nc3ccc(F)cc3F)ccc2n(C)c1=O 2.64%
Cc1cccc(N2C(=O)c3cccnc3C2=O)c1 0.23%
CCOc1ccc(NC(=O)c2ccc(CSc3nnnn3C)cc2)cc1 2.05%
CCc1ccccc1NC(=O)Cc1cn(C)c2ccccc12 1.88%
COc1cccc(/C=N/NC(=O)CNC(=O)c2ccc(S(=O)(=O)N3CCOCC3)cc2)c1OC 1.56%
Cc1ccc(CN2CCN(Cc3cn(C)nc3-c3ccccc3)CC2CCO)o1 (stereo unspecified) 0.52%
CCN(CC)Cc1nc2sc(C)c(C)c2c(=O)[nH]1 2.28%
COc1ccc(C(=O)C[n+]2ccc(C)cc2)cc1 0.48%
O=C(O)c1ccc(NC(=O)c2cn(-c3ccccc3)nc2-c2ccc(Cl)cc2)cc1 6.63%
Cc1c(NC(=S)Nc2ccccc2)c(=O)n(-c2ccccc2)n1C 2.71%
O=C(C1=C[C@H](c2ccc(C(F)(F)F)cc2)C[C@H](OCc2ccc(CO)cc2)O1)N1CCN(Cc2ccccc2)CC1 2.29%
COc1ccc(CCNC(=O)CCn2c(=O)c3ccccc3n(CC(=O)NCC3CCCO3)c2=O)cc1OC (stereo unspecified) 4.36%
CCc1c(C)nc2c(OC)cccc2c1Cl 0.88%
O=[N+]([O-])c1cc(S(=O)(=O)Nc2cccc(Cl)c2)ccc1N=Nc1c(O)[nH]c2ccccc12 7.97%
O=C1CCCC2=C1C(c1ccccc1)n1c(s/c(=C/c3cccc(F)c3)c1=O)=N2 (stereo unspecified) 3.98%
O=[N+]([O-])c1cc(S(=O)(=O)CCCN2CCOCC2)ccc1F -0.13%
Cc1cc(C)c(NC(=S)N2CCCC2C(=O)O)c(C)c1 (stereo unspecified) -0.25%
COc1cc(NC(=S)N2CCCC(C)C2)cc(OC)c1OC (stereo unspecified) 2.19%
C/C(=N\NC(=O)c1cccnc1)c1ccc(-n2ccnc2)cc1 2.36%
CC(=O)NC1C(Oc2ccc(C=O)cc2)OC(COC(C)=O)C(OC(C)=O)C1OC(C)=O (stereo unspecified) 1.12%
CC(=O)Nc1ccc(S(=O)(=O)Nc2ccc(-c3ccc4nnc(C)n4n3)cc2)cc1 1.24%
CC(=O)Nc1ccc(Nc2nc3c(S(=O)(=O)c4ccc(C)c(C)c4)nnn3c3ccccc23)cc1 7.93%
N#Cc1ccc(-c2nc3cc(C#N)c(C#N)cc3nc2-c2ccccc2)cc1C#N 1.25%
Cc1ccc(NC(=O)CN2CCCCC2)c2c1CC(C)(C)O2 0.63%
O=C(/C=C/c1ccccc1)c1ccccc1O -0.67%
CN(C)/C=C/C(=O)c1cnc2sccn2c1=O 3.34%
O=S(=O)(Nc1ncccn1)c1ccc(NS(=O)(=O)c2cccc(Cl)c2Cl)cc1 1.52%
C/C(N)=C(/C#N)C(=O)COC(=O)c1cc(-c2cccc(Br)c2)nc2ccccc12 4.74%
CCc1ccc(C(=O)OCC(=O)Nc2cccc(S(=O)(=O)NC3=NCCCCC3)c2)cc1 0.26%
Cc1ccccc1C(=O)Nc1ccc(N2CCCCCC2)cc1 1.43%
COc1ccc(NC(=O)C2CCCN(S(=O)(=O)c3cccc4cccnc34)C2)cc1OC (stereo unspecified) -0.46%
CCC(C(=O)OCC(=O)Nc1ccc(C(=O)Nc2ccc(OC)cc2)cc1)c1ccccc1 (stereo unspecified) 4.72%
CCOC(=O)c1c(NC(=S)NC(=O)c2ccco2)sc2c1CCCC2 4.55%
CCOC(=O)CSc1nc2c(c(=O)n(C)c(=O)n2C)n1Cc1ccccc1F 5.16%
O=C(Oc1cccc(O)c1)C1CCCCC1 -0.74%

inhibition, active:
N#Cc1nc(Cc2cccc3ccccc23)oc1NCc1ccc2c(c1)OCO2 11%
COC(=O)c1sccc1NC(=O)c1csc2c1CCCC2 12%
O=C(CSc1nnc2scc(-c3ccc(F)cc3)n12)NCc1ccco1 9.95%
CC(=O)c1c(Nc2ccccc2)sc(C(=O)c2ccccc2)c1C 13.4%
Fc1ccc(CSc2nnc(-c3cc4c(s3)-c3ccccc3CC4)o2)cc1 22.2%
CCn1c(COc2ccccc2)nnc1SCC(=O)Nc1ccc2c(c1)OCCO2 9.4%
CCOc1ccc(CN(Cc2ccco2)C(c2cccs2)c2nnnn2C(C)(C)C)cc1 (stereo unspecified) 15.1%
COc1ccc(-c2nnc(SC(=O)N3c4ccccc4Sc4ccccc43)o2)cc1 8.49%
COc1ccc(OC)c(-n2c(=S)[nH]c3cc(C(=O)N4CCCCC4)ccc3c2=O)c1 8.46%
O=C(COC(=O)CCCNC(=O)c1ccc(Cl)cc1)Nc1cc(Cl)ccc1Cl 14.2%
CCNC(=S)N(CCc1c(C)[nH]c2ccc(C)cc12)Cc1ccco1 9.53%
COc1ccc(/C(C)=N/Nc2cc(C(F)(F)F)ccc2Cl)c(OC)c1 13.5%
CC(O)C(NS(=O)(=O)c1ccc(Cl)cc1)C(=O)OCc1cc([N+](=O)[O-])cc2c1OCOC2 (stereo unspecified) 14.1%
COc1ccc(NC(=O)C2CCCN(S(=O)(=O)c3cccc4cccnc34)C2)cc1 (stereo unspecified) 9.02%
O=C(/C=C/c1ccc(Cl)cc1)Nc1ccc(S(=O)(=O)Nc2ncccn2)cc1 8.46%
CC(C)CCN1C(=O)c2ccc(C(=O)Nc3cccc(S(N)(=O)=O)c3)cc2C1=O 9.03%
Clc1ccc(CSc2nnc(/C=C/c3ccccc3)o2)c(Cl)c1 9.57%
N#CC(=C1CCCC1)c1nc(-c2ccc(Cl)cc2)cs1 9.11%
NS(=O)(=O)c1ccc(NC(=S)NC(=O)c2cccc(Br)c2)cc1 15.5%
Cc1cc(C)cc(NS(=O)(=O)c2ccc(Oc3ncc(C(F)(F)F)cc3Cl)cc2)c1 10.7%
